Screening data from PubChem.
IL-1B inflam inh: qHTS for Inhibitors of Inflammasome Signaling: IL-1-beta AlphaLISA Primary Screen. activity change, % at 57.5 µM. AID 743279, 2014. THP-1 LPS/ATP IL-1B secretion, AlphaLISA, 16 h; hits give low values. actives 4.7% (n = 360,000); in the data active = activity change below about -50%; inconclusive = mostly about -30% to -49%; also: % is scaled to controls: 0 for no effect and ±100 for the full control effect
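THP-1 cells pretreated 1 hr with compounds (up to 57.5 uM final), then stimulated with LPS (250 ng/mL final) plus ATP (1.25 mM final); secreted IL-1B measured by AlphaLISA after 16 hr, decreased signal indicating inhibition.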
TDP1 inh: qHTS Assay for Inhibitors of Tyrosyl-DNA Phosphodiesterase (TDP1) | Tyrosyl-DNA phosphodiesterase 1 (Homo sapiens), Q9NUW8 | actives 0.28% (n = 350,000) | recombinant TDP1, AlphaScreen DNA substrate cleavage | Potency, µM (series often up to 130 µM), inactives show top-dose activity change, negative = inhibition, most hits filed as inhibitors; also: potency is read from the fitted curve at half-maximal effect; % is scaled to controls: 0 for no effect and ±100 for the full control effect; nearly all actives have a fitted effect of over 40% in size
Target sequence (Q9NUW8 whole entry, looked up): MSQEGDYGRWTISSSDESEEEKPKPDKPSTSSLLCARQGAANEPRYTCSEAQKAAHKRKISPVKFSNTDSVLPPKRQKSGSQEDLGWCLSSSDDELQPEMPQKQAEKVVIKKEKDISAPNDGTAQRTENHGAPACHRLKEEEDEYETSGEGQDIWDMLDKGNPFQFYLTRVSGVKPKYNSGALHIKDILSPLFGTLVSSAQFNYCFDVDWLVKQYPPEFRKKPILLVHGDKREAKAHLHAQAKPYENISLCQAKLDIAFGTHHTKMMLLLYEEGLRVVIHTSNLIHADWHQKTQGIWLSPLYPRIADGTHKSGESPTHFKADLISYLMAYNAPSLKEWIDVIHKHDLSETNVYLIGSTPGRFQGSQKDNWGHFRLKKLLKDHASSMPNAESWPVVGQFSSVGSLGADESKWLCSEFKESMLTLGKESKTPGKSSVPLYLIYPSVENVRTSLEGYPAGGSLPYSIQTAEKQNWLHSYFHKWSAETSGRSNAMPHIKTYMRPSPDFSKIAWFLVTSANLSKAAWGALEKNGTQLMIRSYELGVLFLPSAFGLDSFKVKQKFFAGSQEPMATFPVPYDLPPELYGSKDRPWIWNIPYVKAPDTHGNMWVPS
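Tdp1 1 nM final; 15 min RT w/ cpd; substrate 15 nM, 5 min; beads 10 ug/ml, 10 min; AlphaScreen read. Neg ctrl: no enzyme.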
TGFb SMAD3 inh: qHTS for Inhibitors of TGF-b; actives 1.2% (n = 410,000); HepG2 CAGA-GFP TGF-b/SMAD3 reporter, GFP fluorescence, 18 h; TGF-beta stimulated, 500 pg/mL final; Potency, µM (doses to about 46.1 µM), inactives show top-dose activity, negative = inhibition, usual class: inhibitors; also: potency is read from the fitted curve at half-maximal effect; % is scaled to controls: 0 for no effect and ±100 for the full control effect; nearly all actives have a fitted effect of over 65% in size
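Inhibition was scored as loss of TGF-beta-induced (500 pg/mL final, 18 hours, 37 degrees C) GFP in HEPG2 cells carrying a CAGA-GFP reporter, in DMEM with 1% FBS. Well GFP was summed per cell; Activity was normalised to unstimulated and stimulated DMSO wells, then concentration-response fitting.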
TDP1 cell noCPT: qHTS for Inhibitors of human tyrosyl-DNA phosphodiesterase 1 (TDP1): qHTS in cells in absence of CPT. DT40 Tdp1-/- hTDP1 cells, no CPT, ATP luminescence, 48 h. Potency, µM (titrated, usually from 46.2 µM), without a hit: at the highest dose activity change, negative = growth inhibition, usual class: inhibitors. actives 15% (n = 420,000). AID 686978, 2013; also: potency is read from the fitted curve at half-maximal effect; % is scaled to controls: 0 for no effect and ±100 for the full control effect; nearly all actives have a fitted effect of over 55% in size
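A cellular qHTS used chicken DT40 cells lacking endogenous Tdp1 but carrying stably transfected human TDP1. Compounds were applied without camptothecin, and cell growth kinetics were judged by ATP-dependent luminescence after ≥48 hr.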
TDP1 cell CPT: qHTS for Inhibitors of human tyrosyl-DNA phosphodiesterase 1 (TDP1): qHTS in cells in presence of CPT | chicken DT40 Tdp1-/-;hTDP1 cells + 20 nM CPT, ATP luminescence, 48 h | Potency, µM (highest dose often 46.2 µM), inactives show at the highest dose activity change, negative = growth inhibition, hits mostly inhibitors | actives 12% (n = 420,000) | AID 686979, 2013; also: potency is read from the fitted curve at half-maximal effect; % is scaled to controls: 0 for no effect and ±100 for the full control effect; nearly all actives have a fitted effect of over 55% in size
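Chicken DT40 Tdp1-/- cells complemented with human TDP1, 400 cells/well, exposed to compounds plus 20 nM camptothecin for at least 48 h at 37 C; viability read as ATP content by CellTiter-Glo luminescence.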
HepG2 tox: qHTS for Inhibitors of TGF-b: Cytotox Counterscreen; HepG2 CAGA-GFP viability, ATP luminescence, 18 h; Potency, µM (doses to about 46.1 µM), inactives show top-dose activity change, negative = cytotoxicity, hits mostly cytotoxic; actives 0.76% (n = 410,000); AID 588856, 2011; also: potency is read from the fitted curve at half-maximal effect
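HepG2 CAGA-GFP cells (1000/well, DMEM with 1% FBS) received compound, then TGF-beta at 500 pg/mL final, and were incubated 18 hours at 37 degrees C. Viability was read by CellTiter-Glo luminescence. Media-only wells were set as complete cell-killing and DMSO as no toxicity.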
Numbers without * were called inactive; i = inactive; ? = inconclusive; . = no result shown; [ ] = remark or other dose. This is a sample that favours compounds with a hit; in the whole collection about 18% have one here. Unless noted, calls follow the shape of the dose curve; as a rule, active = well fitted curve in the direction sought with a large enough effect; inconclusive = small, poorly fitted or top-dose-only effect, or another doubt; inactive = no such curve, though single readings can be large; an effect the other way counts as inactive or inconclusive.

SMILES	IL-1B inflam inh	TDP1 inh	TGFb SMAD3 inh	TDP1 cell noCPT	TDP1 cell CPT	HepG2 tox
Cc1cc(C(=O)OCC(=O)N2CCc3ccccc32)ccc1[N+](=O)[O-]	-1	-1%	0%	-15%	-12%	0%
COc1ccc(-c2cc(C(F)(F)F)n3nc(C(=O)Nc4cc(Cl)cc(Cl)c4)cc3n2)cc1	.	-6%	0%	?	-12%	-45%
COc1ccc(C)cc1Nc1n[n+](-c2ccccc2)c(-c2cc(OC)c(OC)cc2Br)s1	-11	.	?	16µM*	23µM*	-22%
COc1ccc(C2CCCN2CC(O)COc2ccccc2C(C)C)cc1 (stereo not drawn)	?	.	?	13µM*	23µM*	-76%
COc1cccc(N/C(SCc2cccc([N+](=O)[O-])c2)=C(/C#N)C(N)=O)c1	-102*	6%	?	?	?	14µM*
Cc1ccc(Oc2nc(CN3CCOCC3)nc3sc4c(c23)CCC(C)C4)cc1 (stereo not drawn)	-57*	4%	0%	?	?	-21%
COc1ccc2nc(NC(=O)c3ccoc3C)sc2c1	-9	3%	?	?	?	7.9µM*
COc1ccc(C(=O)NC(C)CCCC(C)(C)O)cc1OC1CCN(C(C)=O)CC1 (stereo not drawn)	-3	2%	-1%	0%	-1%	4%
O=C(NCCN1CCCCCC1)C1CCCN1S(=O)(=O)c1cccc2nsnc12 (stereo not drawn)	-1	1%	0%	-3%	28%	-1%
CCCCCCN1C[C@@H](n2cc(-c3ccc(F)cc3)nn2)[C@H](O)C[C@@H]1c1ccc(Cl)cc1	-18	.	?	12µM*	12µM*	-112%
CCN(C(=O)Cn1nnc(-c2ccccc2)n1)C1CCS(=O)(=O)C1 (stereo not drawn)	-3	.	4%	-1%	-4%	7%
COc1ccc(NC(=O)COc2ccccc2Cc2ccccc2)cc1S(N)(=O)=O	-6	-8%	?	15µM*	21µM*	-34%
Cc1ccc(NC(=O)c2ccc(=O)[nH]n2)cc1S(=O)(=O)Nc1ccc(SC(F)F)cc1	7	-18%	-21%	18µM*	15µM*	-29%
S=C1NCCc2ccc(Cl)cc2C1c1ccccc1 (stereo not drawn)	6	5%	5%	23µM*	?	-19%
CCC1=Nc2cc(C(=O)NCc3ccccc3Cl)ccc2Sc2ccc(C)cc21	.	3%	?	3.3µM*	5.2µM*	-2%
Cc1ccc(S(=O)(=O)N2CCN(C(=S)NCC3CCCO3)CC2)cc1 (stereo not drawn)	3	0%	-1%	-5%	3%	4%
COc1ccc(-c2ccc(NS(=O)(=O)c3cccc(C)c3)cc2)nn1	.	3%	0%	29µM*	?	2%
Cc1cc(C)c2oc(C(=O)N(Cc3ccc(F)cc3)C3CCS(=O)(=O)C3)cc(=O)c2c1 (stereo not drawn)	-2	5%	3%	-20%	?	-1%
CCC(C(=O)NC1CCCC1)n1c(-c2ccncc2)nc2ccccc21 (stereo not drawn)	-20	.	.	-8%	18%	.
O=S(=O)(NCCc1csc(-c2cccnc2)n1)c1ccc(F)cc1	16	6%	-10%	-11%	3%	-23%
CCc1ccc(NC(=O)C2CCN(C(=O)N3CCOc4ccccc43)CC2)cc1	-4	.	-13%	?	26µM*	-33%
CC(C)C(OC(=O)CNC(=O)c1ccccc1)C(=O)Nc1cc(C(F)(F)F)ccc1Cl (stereo not drawn)	.	0%	.	.	.	.
C=C(C)Cn1c(CCCNC(=O)CCC)nc2ccccc21	8	3%	2%	15µM*	13µM*	-21%
COc1ccc(CNC(=O)CCc2c(C)c3cc4c(C)coc4c(C)c3oc2=O)cc1OC	.	7%	-9%	?	-4%	-17%
Cc1nc2ccccn2c1C(=O)N/N=C/c1cc(C)n(-c2ccc(Br)cc2)c1C	-22	9%	-4%	21µM*	18µM*	3%
SMILES	IL-1B inflam inh	TDP1 inh	TGFb SMAD3 inh	TDP1 cell noCPT	TDP1 cell CPT	HepG2 tox
CCCCCCCC(=O)NNC(=O)Cc1ccccc1	4	-13%	12%	-2%	-19%	-22%
CC1CC(C)CN(c2ccc(-n3cnnn3)cc2[N+](=O)[O-])C1 (stereo not drawn)	-22	5%	?	?	-17%	-45%
CC1CCCCN1CCCNC(=O)c1ccc2nc(N3CCCCC3)sc2c1 (stereo not drawn)	0	.	5%	?	?	-10%
CC1=C(C(=O)OCCOc2ccccc2)C(c2ccc(C)o2)C2=C(CC(C)(C)CC2=O)N1 (stereo not drawn)	-18	6%	9%	?	?	-1%
Cc1cc(C)c(Cn2c3ccccc3c3cnn(CC(=O)NC4CCCCCC4)c(=O)c32)c(C)c1	.	0%	-8%	?	-22%	3%
COc1ccc2[nH]cc(CCNc3cc(-c4ccccc4Cl)ncn3)c2c1	.	.	.	3.7µM*	?	.
CCOc1ccc(CCNC(=O)c2sc3nc4n(c(=O)c3c2C)CCCC4)cc1	.	3%	-29%	?	?	2%
O=C(NC1CCCCC1)C(c1ccccc1)n1c(=O)c(-c2ccco2)nc2ccccc21 (stereo not drawn)	0	.	.	21µM*	18µM*	.
CCOC(=O)C1(Cc2cccc(Cl)c2)CCCN(C(=O)CCN2CCCC2=O)C1 (stereo not drawn)	.	3%	.	.	.	.
CC1=NN(c2ccccc2)C(=O)/C1=C/C=C/c1ccc(N(C)C)cc1	-3	12%	-3%	23µM*	23µM*	-2%
CN(C)Cc1nc2c(c(=O)[nH]1)C1(CCCCC1)Cc1ccccc1-2	-8	4%	-2%	23µM*	18µM*	-17%
O=C(Nc1ccc(Br)cc1)c1cccc(S(=O)(=O)Nc2ccccn2)c1	i	3%	-6%	16µM*	-17%	21%
COC(=O)c1cc(S(=O)(=O)N2CCN(c3ccccc3OC)CC2)cn1C	11	2%	-3%	?	5%	-7%
Cc1ccc(C(=O)NCC(c2ccco2)N2CCc3ccccc32)cc1C (stereo not drawn)	-12	.	?	16µM*	21µM*	3%
CC(C)CCOc1ccc(C(=O)NNC(=O)CNC(=O)c2ccccc2F)cc1	-9	-5%	-22%	4%	1%	0%
CCc1c2c(nc3ccc(OC)cc13)COC2	.	8%	.	.	.	.
N#Cc1ccccc1	5	0%	1%	-6%	-9%	-6%
Cc1nn(-c2ccccc2)c2nc(C3CC3)cc(C(=O)Nc3ccccc3F)c12	.	5%	3%	5.8µM*	7.3µM*	2%
Cn1c(SCC(=O)NCc2ccco2)nnc1-c1ccc(NC(=O)c2ccccc2)cc1	.	.	-26%	?	-7%	21%
